Each structure is given as a SMILES string. Active and inactive are the calls of the source. Unless noted, how the calls were made is not given here.

The source of these data is PubChem BioAssay.

Assay [1] deals with Wnt5a (protein binding on small-molecule microarray). Put plainly: small molecules binding Wnt5a protein – biophysical, small-molecule microarray, 635/667 nm fluorescence, primary screen (AID 1142).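 Further: fluorescence read at 667 nm with signal to noise per printed feature.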 To be noted: 635 nm fluorescence, higher = more signal.
Assay [2] is described as follows: ATP-based viability of Huh7 replicon cells – cell-based, CellTiter-Glo luminescence, basal, 48 h, cytotoxicity control for HCV replication inhibitor project, primary screen (AID 1143).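 Further: Huh7 hepatoma cells carrying a hepatitis C replication reporter with no stimulus; test concentration not given here.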 As to conditions: higher = more signal, called active from +8 up or from −8 down. A general note: In antiviral work, replicon cells carry a viral genome segment that copies itself.
Assay [3] can be described thus: Pseudomonas biofilm growth suppression – PAO1 strain, BacTiter-Glo luminescence, LB-PBS, primary screen (AID 1144). As to conditions: P. aeruginosa PAO1 biofilm, 12 h, higher = more signal.
A short description of assay [4]: basal CRE-LacZ reporter activity in PC12 – cell-based, unstimulated, primary screen (AID 1145). As to conditions: no forskolin, luminescence, 4.5 h, higher = more signal, called active from +8 up or from −8 down.
Assay [5] is described as follows: forskolin-driven CRE-LacZ activity in PC12 – cell-based, CRE-LacZ reporter, forskolin-stimulated, primary screen (AID 1146).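 Further: PC12 cells with 6xCRE LacZ reporter stimulated by forskolin 10 µM; beta-galactosidase reporter signal reflecting CREB driven transcription.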 As to conditions: luminescence, 4.5 h, higher = more signal, called active from +8 up or from −8 down.
Assay [6] concerns the target Streptavidin (Streptomyces avidinii) (UniProt P22629). Put plainly: compounds binding control protein streptavidin – biophysical, small-molecule microarray, 635/667 nm fluorescence, artefact control for SMM compound annotation, primary screen (AID 1147).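 Further: signal reflects streptavidin binding to arrayed compounds as a control protein.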 As to conditions: higher = more signal.
The nature of assay [7]: probe aInhba binding on compound microarray – biochemical, small-molecule microarray, 635/667 nm fluorescence, primary screen (AID 1148).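 Further: score merges 667nm spot fluorescence with signal-to-noise for antibody binding to printed compounds.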 As to conditions: higher = more signal.
The target in assay [8] is Torsin-1A (Homo sapiens) (UniProt O14656). The experiment in a line: TOR1A wild-type binding on microarray – cell lysate, small-molecule microarray, lysate, 635/667 nm, primary screen (AID 1149). As to conditions: COS7 hTOR1A-WT lysate, 635 nm fluorescence, higher = more signal.
Sequence of Torsin-1A (Homo sapiens) (O14656 whole entry, looked up): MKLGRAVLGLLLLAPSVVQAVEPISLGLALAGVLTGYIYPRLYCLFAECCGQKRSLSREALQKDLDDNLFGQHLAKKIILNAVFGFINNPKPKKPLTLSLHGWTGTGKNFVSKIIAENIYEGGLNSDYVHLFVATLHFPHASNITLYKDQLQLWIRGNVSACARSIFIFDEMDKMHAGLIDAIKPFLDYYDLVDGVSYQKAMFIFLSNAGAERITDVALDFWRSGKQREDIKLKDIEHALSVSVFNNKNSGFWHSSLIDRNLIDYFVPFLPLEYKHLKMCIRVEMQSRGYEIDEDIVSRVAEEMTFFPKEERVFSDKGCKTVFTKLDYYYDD
The target is the same in assay [9]. Put plainly: torsin A mutant lysate binding on microarrays – cell lysate, small-molecule microarray, COS7 lysate, 635/667 nm fluorescence, primary screen (AID 1150).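 Further: score pools 667 nm emission and signal to noise measuring lysate protein binding.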 To be noted: COS7 hTOR1A mutant lysate, 635 nm fluorescence, higher = more signal.
In assay [10] the test system is Sonic hedgehog protein (Shh). The experiment in a line: Sonic hedgehog microarray binding compounds – biochemical, small-molecule microarray, 635/667 nm fluorescence, primary screen (AID 1151).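 Further: Shh protein binding to compounds spotted on small-molecule microarray slides; score combines spot fluorescence intensity with signal-to-noise across triplicate slides.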 To be noted: 635 nm fluorescence, higher = more signal.
Assay [11] can be described thus: optical density shifts of acrAB sulA E. coli – strain DRC41, OD650, 48 h, E. coli filamentation inducer project, primary screen (AID 1152).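 Further: E. coli MC1000 strain DRC41 lacking acrAB efflux pump and sulA.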 To be noted: higher = more signal, called active from +8 up or from −8 down.
The nature of assay [12]: probe aLefty1 binding on compound microarray – biochemical, small-molecule microarray, 635/667 nm fluorescence, primary screen (AID 1153).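 Further: score merges spot fluorescence with signal-to-noise ratio from the scanned slide images.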 As to conditions: higher = more signal.
Assay [13] in a line: plasmodial surface anion channel blockers, osmotic lysis – cell-based, P. falciparum Indochina, OD700, 1 h, primary screen (AID 1154). To be noted: P. falciparum Indochina infected RBC osmotic lysis, higher = more signal, called active from +8 up or from −8 down.
The nature of assay [14]: plasmodial surface anion channel blockers, osmotic lysis – cell-based, P. falciparum Indochina, OD700, 2 h, primary screen (AID 1155).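 Further: lysis reports solute entry through the parasite surface anion channel PSAC.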 As to conditions: P. falciparum Indochina infected erythrocytes, higher = more signal, called active from +8 up or from −8 down.
Assay [15] can be described thus: changes in parasitized red cell lysis, either direction – P. falciparum Indochina, OD700, 3 h, PSAC antagonist project, primary screen (AID 1156). As to conditions: P. falciparum-infected erythrocytes, osmotic lysis, higher = more signal, called active from +8 up or from −8 down.
A short description of assay [16]: plasmodial surface anion channel blockers, osmotic lysis – cell-based, P. falciparum Indochina, OD700, 18 h, primary screen (AID 1157). As to conditions: P. falciparum Indochina infected erythrocytes, osmotic lysis OD700, 18 h; higher = more signal, called active from +8 up or from −8 down.
Assay [17] in a line: S6 kinase pathway phospho-S6 level changes – cell-based, A549, cytoblot, luminescence, serum-stimulated, primary screen (AID 1158).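 Further: serum-stimulated A549 lung adenocarcinoma cells; signal is phosphorylated S6 detected by cytoblot immunostaining with HRP secondary.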 To be noted: 5 h, higher = more signal.
Assay [18] concerns the target NADPH oxidase 2 (Homo sapiens) (UniProt P04839). Put plainly: compounds shifting NOX2 Amplex Red fluorescence – cell-based, HEK293-NOX2, PMA-stimulated, NOX inhibitor project, primary screen (AID 1159). Further: test concentration not given here. To be noted: 45 min, higher = more signal, called active from +8 up or from −8 down.
The target of assay [19] is NADPH oxidase 4 (Homo sapiens) (UniProt Q9NPH5). Put plainly: compounds shifting NOX4 Amplex Red fluorescence – cell-based, HEK293-NOX4, tetracycline-induced, NOX inhibitor project, primary screen (AID 1160). To be noted: HEK293-NOX4, Amplex Red H2O2 fluorescence, 45 min; higher = more signal, called active from +8 up or from −8 down.
Sequence of NADPH oxidase 4 (Homo sapiens) (Q9NPH5 whole entry, looked up): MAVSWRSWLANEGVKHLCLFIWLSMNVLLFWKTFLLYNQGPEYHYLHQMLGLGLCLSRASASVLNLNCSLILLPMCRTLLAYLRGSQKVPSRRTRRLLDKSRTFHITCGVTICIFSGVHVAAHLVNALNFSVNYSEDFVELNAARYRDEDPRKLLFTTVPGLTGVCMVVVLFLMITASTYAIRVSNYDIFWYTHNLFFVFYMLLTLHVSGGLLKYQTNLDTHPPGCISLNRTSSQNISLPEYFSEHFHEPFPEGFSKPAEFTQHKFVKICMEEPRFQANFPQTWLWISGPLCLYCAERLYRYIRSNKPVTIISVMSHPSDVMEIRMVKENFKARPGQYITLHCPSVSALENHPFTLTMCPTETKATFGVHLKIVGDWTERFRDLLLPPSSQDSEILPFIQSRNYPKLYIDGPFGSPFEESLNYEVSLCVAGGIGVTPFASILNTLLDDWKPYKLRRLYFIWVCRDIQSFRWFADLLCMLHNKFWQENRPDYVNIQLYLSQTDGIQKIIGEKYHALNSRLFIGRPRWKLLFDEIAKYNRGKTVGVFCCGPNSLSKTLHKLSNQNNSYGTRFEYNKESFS
For assay [20], the target named is NADPH oxidase 5 (Homo sapiens) (UniProt Q96PH1). The experiment in a line: compounds shifting NOX5 Amplex Red fluorescence – cell-based, HEK293-NOX5, NOX inhibitor project, primary screen (AID 1161). As to conditions: HEK293-NOX5, ionomycin, 45 min, higher = more signal.
Sequence of NADPH oxidase 5 (Homo sapiens) (Q96PH1 whole entry, looked up): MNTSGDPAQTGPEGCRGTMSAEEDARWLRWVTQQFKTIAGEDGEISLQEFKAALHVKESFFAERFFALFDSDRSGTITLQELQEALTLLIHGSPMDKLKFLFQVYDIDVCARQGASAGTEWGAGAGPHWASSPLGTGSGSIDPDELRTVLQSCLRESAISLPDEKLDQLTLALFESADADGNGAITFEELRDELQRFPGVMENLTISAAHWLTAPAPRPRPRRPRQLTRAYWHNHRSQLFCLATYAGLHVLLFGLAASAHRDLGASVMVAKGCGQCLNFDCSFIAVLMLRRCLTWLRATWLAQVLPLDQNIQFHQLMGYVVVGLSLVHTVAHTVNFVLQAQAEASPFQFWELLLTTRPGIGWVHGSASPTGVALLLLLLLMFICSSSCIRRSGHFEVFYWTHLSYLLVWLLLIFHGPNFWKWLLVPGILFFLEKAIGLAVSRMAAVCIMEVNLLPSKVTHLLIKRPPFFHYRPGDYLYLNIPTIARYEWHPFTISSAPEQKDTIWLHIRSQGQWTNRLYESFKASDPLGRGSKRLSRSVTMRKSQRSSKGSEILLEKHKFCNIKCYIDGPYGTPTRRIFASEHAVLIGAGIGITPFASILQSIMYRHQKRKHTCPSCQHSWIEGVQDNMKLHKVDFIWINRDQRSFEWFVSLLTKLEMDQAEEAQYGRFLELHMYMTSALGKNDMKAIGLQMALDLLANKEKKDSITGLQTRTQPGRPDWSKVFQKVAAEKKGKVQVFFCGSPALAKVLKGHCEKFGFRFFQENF

Sequence of Streptavidin (Streptomyces avidinii) (P22629 whole entry, looked up): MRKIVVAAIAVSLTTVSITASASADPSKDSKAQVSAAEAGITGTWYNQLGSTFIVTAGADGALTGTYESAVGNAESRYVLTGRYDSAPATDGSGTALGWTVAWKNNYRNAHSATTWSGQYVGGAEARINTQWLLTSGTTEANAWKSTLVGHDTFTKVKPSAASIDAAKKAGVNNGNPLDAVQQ
Sequence of NADPH oxidase 2 (Homo sapiens) (P04839 whole entry, looked up): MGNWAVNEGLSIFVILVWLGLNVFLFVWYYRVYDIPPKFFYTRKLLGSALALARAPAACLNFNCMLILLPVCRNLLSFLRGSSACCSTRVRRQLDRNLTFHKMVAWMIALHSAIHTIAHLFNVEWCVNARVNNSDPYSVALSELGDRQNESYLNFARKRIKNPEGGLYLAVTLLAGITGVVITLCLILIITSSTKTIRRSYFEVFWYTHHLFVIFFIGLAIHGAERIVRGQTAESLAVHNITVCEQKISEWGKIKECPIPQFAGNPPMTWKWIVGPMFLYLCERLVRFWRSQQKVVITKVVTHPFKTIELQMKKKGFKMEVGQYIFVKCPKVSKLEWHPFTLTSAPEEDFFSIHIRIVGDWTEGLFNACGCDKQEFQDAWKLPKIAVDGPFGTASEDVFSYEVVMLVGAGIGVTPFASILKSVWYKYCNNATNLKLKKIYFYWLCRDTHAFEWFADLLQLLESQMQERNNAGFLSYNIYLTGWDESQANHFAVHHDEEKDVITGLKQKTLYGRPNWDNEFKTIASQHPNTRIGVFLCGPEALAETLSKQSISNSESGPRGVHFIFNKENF

With `O=C1NC(=O)C2C1C=CC(C(O)c1ccc(-c3ccccc3)s1)N2Nc1ccccn1` (stereo not given), the composite z-score in [1] was 0.368; in [6], 0.45; in assay [7] it was -0.0662; with Torsin-1A (Homo sapiens) [8] it was 0.351; with Torsin-1A (Homo sapiens) [9] it was 0.898; in assay [10] it was -0.0564. The compound also showed a composite z-score in [12] of 0.114. Also, the z-score in assay [2] is 0.429 (inactive); in assay [3], -0.505 (inactive); in assay [4], -0.329 (inactive); in [5], 0.0978 (inactive); in assay [11] it was -0.513 (inactive); in assay [13], 2.41 (inactive). Also, the z-score was 1.14 (inactive) in [14]; 0.216 (inactive) in assay [15]; 1.02 (inactive) in assay [16]; -0.697 in assay [17]; -1.09 (inactive) in assay [18]; -2.3 (inactive) in assay [19]. Further, the z-score in [20] is -1.44.
Turning to `CC(C)CNC(=O)[C@@]1(C)c2ccccc2C(=O)N(Cc2ccccc2)[C@H]1c1ccc(CO)cc1`, the composite z-score was -0.368 in assay [1]; -1.18 in assay [6]; -0.331 in assay [7]; -1.5 with Torsin-1A (Homo sapiens) [8]; -0.742 in the assay with Torsin-1A (Homo sapiens) [9]; -1.02 in [10]. The same compound came in with a composite z-score in assay [12] of -0.16. For the same compound, the z-score in assay [2] is 0.0572 (inactive); in assay [3], 0.789 (inactive); in assay [4] it was 0.531 (inactive); in assay [5] it was 0.172 (inactive); in assay [11] it was -0.743 (inactive); in [13], 3.11 (inactive). In addition, the z-score was 0.122 (inactive) in assay [14]; 0.709 (inactive) in assay [15]; 0.0589 (inactive) in assay [16]; 0.11 in [17]; -0.912 (inactive) in assay [18]; 0.0265 (inactive) in [19]. Further, in [20], the z-score is -1.13.
As for `C=C(COC)C(=O)CC[C@H](OC(=O)c1ccccc1-c1ccccc1C(=O)O)c1ccc(CO)o1`, the composite z-score is 0.634 in assay [1]; -0.451 in [6]; -0.179 in assay [7]; 0.507 in the assay with Torsin-1A (Homo sapiens) [8]; 1.79 in the assay with Torsin-1A (Homo sapiens) [9]; 1.69 in assay [10]. In assay [12], this compound came in with a composite z-score of -0.0954. For the same compound, the z-score is 0.465 (inactive) in assay [2]; -0.39 (inactive) in [3]; 0.434 (inactive) in assay [4]; 0.964 (inactive) in assay [5]; -0.093 (inactive) in assay [11]; 1.77 (inactive) in assay [13]. Besides, the z-score is 0.404 (inactive) in assay [14]; 1.38 (inactive) in [15]; 0.161 (inactive) in [16]; -0.121 in assay [17]; -0.0961 (inactive) in [18]; -0.0962 (inactive) in assay [19]. Moreover, the z-score in assay [20] is -0.0437.
In the case of `COCCOC(=O)N1C(=O)[C@@]2(c3cc(C#CCCO)ccc31)[C@H](C(=O)N1CCc3cc(OC)c(OC)cc3C1)[C@H]1C(=O)O[C@H](c3ccccc3)[C@H](c3ccccc3)N1[C@@H]2c1ccc(OCCO)cc1`, the composite z-score is 0.667 in assay [1]; 0.675 in [6]; 0.077 in assay [7]; 0.284 with Torsin-1A (Homo sapiens) [8]; 0.89 with Torsin-1A (Homo sapiens) [9]; 2.13 in assay [10]. In assay [12], this compound had a composite z-score of 0.113. The z-score in [2] was -2.99 (inactive); in assay [3], -1.11 (inactive); in assay [4], 0.362 (inactive); in [5] it was -1.27 (inactive); in assay [11] it was 1.42 (inactive); in assay [13], 4.67 (inactive). The z-score in assay [14] was 1.02 (inactive); in assay [15], 0.138 (inactive); in assay [16] it was -0.0492 (inactive); in assay [17], 1.26; in [18], 1.35 (inactive); in assay [19], 1.07 (inactive). For the same compound, in [20], the z-score stood at 1.44.
As to `C[N+](C)(C)CCCC[C@@H]1NC(=O)[C@H]2C[C@@H](C(=O)NCCCCCCN)[C@@H](c3cccc(OCCO)c3)N2C1=O`, the composite z-score in assay [1] turned out to be 0.693; in [6], 1.65; in assay [7], 0.794; in the assay with Torsin-1A (Homo sapiens) [8] it was 1.33; with Torsin-1A (Homo sapiens) [9] it was 1.25; in assay [10] it was 2.04. Further, the composite z-score in [12] stood at 1.29. For the same compound, the z-score in [2] was 0.0395 (inactive); in assay [3], 0.406 (inactive); in assay [4], -0.809 (inactive); in assay [5] it was -0.254 (inactive); in [11] it was -0.0261 (inactive); in assay [13] it was 1.19 (inactive). In addition, the z-score in assay [14] is 0.156 (inactive); in [15] it was 3.3 (inactive); in [16] it was 0.0792 (inactive); in [17] it was -0.161; in [18] it was 1.12 (inactive); in assay [19] it was 0.64 (inactive). Further, the z-score in assay [20] is 1.58.
